Measured values published in ChEMBL document CHEMBL3988442, “University of Dundee, Small-Polar-MMV Screening Library” (2021).
For some of these results: Results with a measured potency or affinity are listed apart.

Key:
Design in all cases: scale not given: direction of the effect not stated beside the values
[1] = molecular target: Protein translocase subunit SecA (Escherichia coli (strain K12)) (UniProt P10408); assay: Assay to Identify E. coli SecA ATPase Inhibitors; type: functional; conditions: 30 µM
Protein translocase subunit SecA (Escherichia coli (strain K12)), sequence (P10408 whole entry): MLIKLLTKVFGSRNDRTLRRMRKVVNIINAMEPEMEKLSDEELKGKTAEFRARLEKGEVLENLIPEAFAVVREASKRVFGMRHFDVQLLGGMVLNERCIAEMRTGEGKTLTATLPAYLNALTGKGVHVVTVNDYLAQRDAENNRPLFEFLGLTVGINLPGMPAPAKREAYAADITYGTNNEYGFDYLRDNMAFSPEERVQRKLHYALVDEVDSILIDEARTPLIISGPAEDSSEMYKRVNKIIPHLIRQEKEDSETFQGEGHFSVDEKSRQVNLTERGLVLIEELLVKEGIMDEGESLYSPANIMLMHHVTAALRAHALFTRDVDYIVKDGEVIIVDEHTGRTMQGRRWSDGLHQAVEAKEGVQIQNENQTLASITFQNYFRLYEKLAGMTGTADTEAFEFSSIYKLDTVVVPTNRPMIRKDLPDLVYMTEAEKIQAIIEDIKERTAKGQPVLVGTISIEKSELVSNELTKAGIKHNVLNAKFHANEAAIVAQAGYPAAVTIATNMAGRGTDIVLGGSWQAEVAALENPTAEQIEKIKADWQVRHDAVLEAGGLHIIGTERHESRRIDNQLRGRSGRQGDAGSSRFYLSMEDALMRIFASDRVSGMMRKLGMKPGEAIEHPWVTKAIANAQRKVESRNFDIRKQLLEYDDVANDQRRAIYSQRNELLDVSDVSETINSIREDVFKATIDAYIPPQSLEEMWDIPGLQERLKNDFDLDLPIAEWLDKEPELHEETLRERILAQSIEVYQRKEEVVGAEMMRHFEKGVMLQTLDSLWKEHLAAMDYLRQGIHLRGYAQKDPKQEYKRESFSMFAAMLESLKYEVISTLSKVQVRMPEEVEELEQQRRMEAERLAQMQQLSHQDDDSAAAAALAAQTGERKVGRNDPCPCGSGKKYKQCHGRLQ

[2] = molecular target: T1, Ubiquitin-activating enzyme e1, putative (Leishmania donovani (strain BPK282A1)) (UniProt E9BSI1); assay: Leishmania donovani Ubiquitin Activating Enzyme (LdE1); type: functional; conditions: 30 µM
T1 sequence (whole entry): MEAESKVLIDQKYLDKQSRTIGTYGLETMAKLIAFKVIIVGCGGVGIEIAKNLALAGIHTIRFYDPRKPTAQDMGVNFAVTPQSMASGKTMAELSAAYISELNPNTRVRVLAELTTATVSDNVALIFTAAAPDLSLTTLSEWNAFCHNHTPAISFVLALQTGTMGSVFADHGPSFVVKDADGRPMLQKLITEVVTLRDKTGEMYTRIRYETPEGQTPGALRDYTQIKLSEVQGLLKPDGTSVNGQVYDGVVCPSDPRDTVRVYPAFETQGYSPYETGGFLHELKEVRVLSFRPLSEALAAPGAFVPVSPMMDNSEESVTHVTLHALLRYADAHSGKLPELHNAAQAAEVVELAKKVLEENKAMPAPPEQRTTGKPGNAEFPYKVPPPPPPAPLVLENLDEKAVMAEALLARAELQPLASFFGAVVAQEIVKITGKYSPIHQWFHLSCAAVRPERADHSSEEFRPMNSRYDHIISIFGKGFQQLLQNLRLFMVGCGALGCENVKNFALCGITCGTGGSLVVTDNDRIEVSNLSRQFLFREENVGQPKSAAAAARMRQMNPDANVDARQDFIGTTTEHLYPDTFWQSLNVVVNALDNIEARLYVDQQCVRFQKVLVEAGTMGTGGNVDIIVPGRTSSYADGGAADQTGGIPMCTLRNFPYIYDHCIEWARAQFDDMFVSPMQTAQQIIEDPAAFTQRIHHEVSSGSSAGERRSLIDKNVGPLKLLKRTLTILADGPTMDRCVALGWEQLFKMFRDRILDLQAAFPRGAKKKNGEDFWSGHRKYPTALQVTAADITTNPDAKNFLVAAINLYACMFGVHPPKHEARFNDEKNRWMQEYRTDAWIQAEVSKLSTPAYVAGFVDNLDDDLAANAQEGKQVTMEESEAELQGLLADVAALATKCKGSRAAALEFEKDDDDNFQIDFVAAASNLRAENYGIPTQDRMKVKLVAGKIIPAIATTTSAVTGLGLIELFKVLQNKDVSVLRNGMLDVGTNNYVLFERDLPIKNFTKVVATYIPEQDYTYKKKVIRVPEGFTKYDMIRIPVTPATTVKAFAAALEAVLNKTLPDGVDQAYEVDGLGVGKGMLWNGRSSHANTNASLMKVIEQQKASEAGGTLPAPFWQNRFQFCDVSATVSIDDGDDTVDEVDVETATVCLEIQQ

[3] = molecular target: AMP-activated protein kinase, AMPK (Homo sapiens) (UniProt P54646+O43741+P54619+Q9UGJ0+Q9Y478+Q13131+Q9UGI9); assay: AMP-dependent Kinase enzyme assay. An in vitro enzyme assay that detects ADP turnover that is directly proportional to AMPK activity. This uses naive AMPK that is activated during the assay with MK-8722; type: functional; conditions: 30 µM
[4] = molecular target: Sialic acid-binding Ig-like lectin 9 (Homo sapiens) (UniProt Q9Y336); assay: Hs-Siglec9 ALPHAscreen SOP 20170721; conditions: 10 µM
Sialic acid-binding Ig-like lectin 9 (Homo sapiens), sequence (Q9Y336 whole entry): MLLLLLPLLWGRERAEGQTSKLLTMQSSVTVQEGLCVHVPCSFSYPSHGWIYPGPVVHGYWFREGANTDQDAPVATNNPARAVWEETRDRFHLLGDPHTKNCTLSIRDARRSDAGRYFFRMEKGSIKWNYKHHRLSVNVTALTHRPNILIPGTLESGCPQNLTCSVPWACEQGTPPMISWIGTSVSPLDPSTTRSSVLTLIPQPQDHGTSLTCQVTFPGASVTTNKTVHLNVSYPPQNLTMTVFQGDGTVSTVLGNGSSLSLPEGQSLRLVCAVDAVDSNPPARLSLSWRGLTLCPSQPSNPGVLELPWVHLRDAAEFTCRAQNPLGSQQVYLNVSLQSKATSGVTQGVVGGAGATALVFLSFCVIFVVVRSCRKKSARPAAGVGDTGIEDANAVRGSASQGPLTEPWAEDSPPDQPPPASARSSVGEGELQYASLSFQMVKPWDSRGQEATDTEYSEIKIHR

Trypanosoma cruzi = assay: Trypanosoma cruzi phosphomannomutase and mannose-1-phosphate guanylyltransferase assay; type: functional; conditions: 10 µM
[5] = molecular target: T2, Arginase-2, mitochondrial (Homo sapiens) (UniProt P78540); assay: in vitro enzyme assay to detect the production of urea directly proportional to the activity of Arginase II; type: functional; conditions: 33.3 µM; note: in the data most compounds retested in dose-response had high values
T2 sequence (whole entry): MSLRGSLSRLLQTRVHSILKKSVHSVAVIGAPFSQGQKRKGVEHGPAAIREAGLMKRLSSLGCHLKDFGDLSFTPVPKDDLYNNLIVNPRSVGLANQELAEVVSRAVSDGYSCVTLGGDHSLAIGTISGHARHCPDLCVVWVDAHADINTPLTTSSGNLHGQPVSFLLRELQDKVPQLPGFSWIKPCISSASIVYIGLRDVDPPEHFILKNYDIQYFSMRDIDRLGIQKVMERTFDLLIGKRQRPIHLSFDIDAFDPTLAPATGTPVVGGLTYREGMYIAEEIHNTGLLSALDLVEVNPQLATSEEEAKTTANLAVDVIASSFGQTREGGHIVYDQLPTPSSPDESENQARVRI

[6] = molecular target: T3, Proteasome subunit beta (Trypanosoma cruzi) (UniProt O96673); assay: Trypanosoma cruzi proteasome chymotrypsin-like activity (TcProtChymo) assay.; note: in the data most compounds retested in dose-response had high values; type: functional; conditions: 9.37 µM
T3 sequence (whole entry): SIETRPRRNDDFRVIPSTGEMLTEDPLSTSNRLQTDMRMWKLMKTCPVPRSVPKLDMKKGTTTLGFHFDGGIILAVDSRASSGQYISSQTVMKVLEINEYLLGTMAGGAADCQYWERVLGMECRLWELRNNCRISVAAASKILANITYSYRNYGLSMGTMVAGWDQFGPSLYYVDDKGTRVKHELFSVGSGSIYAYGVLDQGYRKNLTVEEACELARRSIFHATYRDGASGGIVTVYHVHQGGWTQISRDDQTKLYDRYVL

Homo sapiens = species on record: Homo sapiens; assay: To identify inhibition of the IFN signalling (Jak-Stat) pathway via expression of an eGFP reporter gene under the control of an IFN-stimulated response element (ISRE) containing MxA promoter.; type: functional; conditions: 30 µM
[7] = molecular target: T4, Tyrosyl-tRNA synthetase, putative (Trypanosoma cruzi (strain CL Brener)) (UniProt Q4DSP6); assay: Trypanosoma cruzi tyrosyl tRNA synthetase (TcYRS) _High Tyrosine SOP; type: functional; conditions: 30 µM; note: in the data most compounds retested in dose-response had high values
T4 sequence (whole entry): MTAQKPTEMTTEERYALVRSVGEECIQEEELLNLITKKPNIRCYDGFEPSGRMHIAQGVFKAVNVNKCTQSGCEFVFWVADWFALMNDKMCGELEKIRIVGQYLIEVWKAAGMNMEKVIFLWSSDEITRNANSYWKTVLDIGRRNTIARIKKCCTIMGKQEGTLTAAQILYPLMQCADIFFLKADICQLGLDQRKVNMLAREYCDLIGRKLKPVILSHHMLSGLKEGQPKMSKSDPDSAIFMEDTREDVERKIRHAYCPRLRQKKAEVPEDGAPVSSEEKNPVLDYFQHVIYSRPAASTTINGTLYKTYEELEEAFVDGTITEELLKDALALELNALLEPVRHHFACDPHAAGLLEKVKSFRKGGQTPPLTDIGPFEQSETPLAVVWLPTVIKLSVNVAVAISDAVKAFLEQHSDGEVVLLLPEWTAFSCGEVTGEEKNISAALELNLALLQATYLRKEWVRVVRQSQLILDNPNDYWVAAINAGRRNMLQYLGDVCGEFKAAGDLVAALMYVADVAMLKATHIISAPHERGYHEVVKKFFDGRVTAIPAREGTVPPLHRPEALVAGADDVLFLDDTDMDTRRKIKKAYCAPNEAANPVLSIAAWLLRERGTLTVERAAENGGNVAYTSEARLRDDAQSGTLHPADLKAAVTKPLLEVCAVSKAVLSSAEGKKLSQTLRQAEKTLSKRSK

[8] = molecular target: T4, Tyrosyl-tRNA synthetase, putative (Trypanosoma cruzi (strain CL Brener)); assay: Trypanosoma cruzi tyrosyl tRNA synthetase (TcYRS) SOP; type: functional; conditions: 30 µM
[9] = molecular target: Chromo domain-containing protein 1 (Saccharomyces cerevisiae (strain ATCC 204508 / S288c) (Baker's yeast)) (UniProt P32657); assay: ScCHD-1 Enzyme Inhibition Assay; type: functional; conditions: 30 µM; note: in the data most compounds retested in dose-response had high values
Chromo domain-containing protein 1 (Saccharomyces cerevisiae (strain ATCC 204508 / S288c) (Baker's yeast)), sequence (P32657 whole entry, the tested form may be a part): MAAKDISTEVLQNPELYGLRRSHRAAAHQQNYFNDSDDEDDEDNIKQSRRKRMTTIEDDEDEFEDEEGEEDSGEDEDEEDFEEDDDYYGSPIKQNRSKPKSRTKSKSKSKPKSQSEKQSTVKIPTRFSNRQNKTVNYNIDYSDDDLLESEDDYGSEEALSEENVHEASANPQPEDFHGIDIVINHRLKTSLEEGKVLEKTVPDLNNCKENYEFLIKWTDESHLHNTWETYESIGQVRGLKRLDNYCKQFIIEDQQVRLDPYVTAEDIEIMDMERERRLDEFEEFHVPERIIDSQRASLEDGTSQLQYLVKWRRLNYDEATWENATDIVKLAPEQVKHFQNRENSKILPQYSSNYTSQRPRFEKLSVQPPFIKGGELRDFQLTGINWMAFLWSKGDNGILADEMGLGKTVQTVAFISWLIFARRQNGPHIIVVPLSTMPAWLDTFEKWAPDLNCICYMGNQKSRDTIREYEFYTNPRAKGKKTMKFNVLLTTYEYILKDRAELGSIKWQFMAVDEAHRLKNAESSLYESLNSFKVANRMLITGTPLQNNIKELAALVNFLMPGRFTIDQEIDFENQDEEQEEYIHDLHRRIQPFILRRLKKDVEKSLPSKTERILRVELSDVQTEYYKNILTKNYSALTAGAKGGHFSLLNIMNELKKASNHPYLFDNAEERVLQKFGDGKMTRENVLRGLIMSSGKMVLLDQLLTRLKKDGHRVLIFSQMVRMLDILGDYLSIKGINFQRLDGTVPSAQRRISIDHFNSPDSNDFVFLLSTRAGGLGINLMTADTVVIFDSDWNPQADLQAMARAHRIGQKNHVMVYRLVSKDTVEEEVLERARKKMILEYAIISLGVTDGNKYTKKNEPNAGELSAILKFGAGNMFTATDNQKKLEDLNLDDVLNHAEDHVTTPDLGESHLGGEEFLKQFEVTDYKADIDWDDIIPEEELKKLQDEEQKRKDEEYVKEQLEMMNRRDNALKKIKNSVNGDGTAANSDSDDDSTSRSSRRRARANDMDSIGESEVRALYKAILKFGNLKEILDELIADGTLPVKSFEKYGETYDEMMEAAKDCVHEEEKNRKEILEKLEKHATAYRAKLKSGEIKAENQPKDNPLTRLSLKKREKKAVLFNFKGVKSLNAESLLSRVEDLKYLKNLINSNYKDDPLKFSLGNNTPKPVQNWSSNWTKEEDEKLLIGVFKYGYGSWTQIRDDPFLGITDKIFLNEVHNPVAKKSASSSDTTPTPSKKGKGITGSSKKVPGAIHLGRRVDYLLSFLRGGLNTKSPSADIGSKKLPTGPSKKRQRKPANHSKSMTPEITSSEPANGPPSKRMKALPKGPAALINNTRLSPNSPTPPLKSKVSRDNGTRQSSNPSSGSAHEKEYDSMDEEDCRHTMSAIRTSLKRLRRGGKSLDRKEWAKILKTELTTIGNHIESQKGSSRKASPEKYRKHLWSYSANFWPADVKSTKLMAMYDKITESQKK

SMILES | Percent Effect [1] [%] | Percent Effect [2] [%] | Percent Effect [3] [%] | Percent Effect [4] [%] | Percent Effect (Trypanosoma cruzi) [%] | Percent Effect [5] [%] | Percent Effect [6] [%] | Percent Effect (Homo sapiens) [%] | Percent Effect [7] [%] | Percent Effect [8] [%] | Percent Effect [9] [%]
Cn1ccc(C(=O)N2CCC(Cc3cnc4[nH]ccc4c3)CC2)n1 | -2.94 | 6.76 | 13 | 2.89 | -0.395 | 1.16 | 7.64 | 7.58 | 4.3 | 14.3 | -4.7
COCCN(CCc1ccccc1)Cc1nc2c(cnn2C)c(=O)[nH]1 | -1.78 | 13.5 | 1.09 | 15.2 | 1.04 | -2.81 | -0.36 | -11.6 | 7.39 | 18.5 | -9.44
CC(C)c1nc(CN2CCN(CC3CCCO3)CC2)cs1 (stereo unspecified) | 1.19 | 10.4 | -7.85 | -14 | -1.47 | 6.95 | 14.8 | 17.1 | 4.76 | 9.41 | -15.6
CCSc1cc(C(=O)NCc2ccccc2O)ccn1 | -5.37 | 0 | 5.33 | -0.329 | 7.05 | -0.909 | 12.2 | 44.3 | 3.23 | 5 | -5.04
CCCC(C)C(=O)NCc1cn2cc(Br)ccc2n1 (stereo unspecified) | -3.66 | -44.7 | 5.33 | 4.19 | -0.876 | -2.37 | 9.68 | 4.86 | 9.57 | 15.6 | -2.1
Cc1cc(CN(C)C(=O)NC2CCN(Cc3ccccc3)C2)no1 (stereo unspecified) | -1.84 | 18.4 | -5.49 | -5.79 | 4.51 | -2.3 | 15.4 | -0.406 | 8.33 | 21.9 | -12
O=C1CC[C@H]2[C@H](CCN2C(=O)C2CCCO2)N1Cc1ccncc1 (stereo partly specified) | -2.88 | 22.7 | -8.21 | -5.26 | 2.36 | -8.63 | 14.1 | 12.9 | 1.06 | 7.69 | -8.01
O=C(CN1CCCCC1C1OCCO1)Nc1ccc(F)c(F)c1 (stereo unspecified) | -3.75 | 5.41 | 1.85 | -4.88 | -1.95 | 0 | 6.68 | 17.6 | 1.98 | 6.1 | 2.05
c1csc(CN2C[C@@H]3OCCN(CC4CCCO4)[C@@H]3C2)c1 (stereo partly specified) | -3.09 | 5.48 | -0.633 | 5.1 | -1.39 | -1.2 | 10.2 | 4.94 | 5.21 | 16.1 | 1.15
CC(C)c1nc(C2CCCN2Cc2ccccc2C#N)no1 (stereo unspecified) | -1.53 | -13 | -3.89 | 11.4 | 5.24 | 1.07 | -4.22 | 5.77 | 5.83 | 12.2 | 73.9
CC(C)C(=O)N1CCC(c2nc(O)cc(-c3ccncc3)n2)CC1 | -5 | 25.7 | 5.51 | -2.98 | 3.16 | -2.09 | 10.9 | 14.4 | 5.38 | 11.7 | -14.2
